The source of these data is the supplement of paper PMC10849652.

About 8,800 targets were measured; listed, in parts, are those with a hit and a random draw of the rest. About 0.5% of all pairs of compound and target were hits.

Chain of UniProt O43741 (O43741 whole entry, looked up): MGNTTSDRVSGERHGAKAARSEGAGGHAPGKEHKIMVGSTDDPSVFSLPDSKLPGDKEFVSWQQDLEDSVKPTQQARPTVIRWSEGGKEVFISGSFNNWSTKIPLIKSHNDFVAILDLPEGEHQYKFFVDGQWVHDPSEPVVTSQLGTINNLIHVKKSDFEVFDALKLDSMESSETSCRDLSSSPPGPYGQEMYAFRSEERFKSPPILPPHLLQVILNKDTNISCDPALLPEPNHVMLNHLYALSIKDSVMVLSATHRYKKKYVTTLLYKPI
Chain of UniProt Q8N8N7 (Q8N8N7 whole entry, looked up): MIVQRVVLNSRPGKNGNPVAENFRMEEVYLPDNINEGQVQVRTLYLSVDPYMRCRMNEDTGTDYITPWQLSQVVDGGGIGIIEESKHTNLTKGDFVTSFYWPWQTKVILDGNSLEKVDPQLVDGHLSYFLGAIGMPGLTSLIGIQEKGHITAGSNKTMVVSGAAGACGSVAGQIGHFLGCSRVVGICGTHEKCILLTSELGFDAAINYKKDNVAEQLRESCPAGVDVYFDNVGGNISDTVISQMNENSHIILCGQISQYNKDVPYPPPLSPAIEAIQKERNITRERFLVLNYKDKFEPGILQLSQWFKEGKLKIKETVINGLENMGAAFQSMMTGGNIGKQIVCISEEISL
Chain of UniProt O00625 (O00625 whole entry, looked up): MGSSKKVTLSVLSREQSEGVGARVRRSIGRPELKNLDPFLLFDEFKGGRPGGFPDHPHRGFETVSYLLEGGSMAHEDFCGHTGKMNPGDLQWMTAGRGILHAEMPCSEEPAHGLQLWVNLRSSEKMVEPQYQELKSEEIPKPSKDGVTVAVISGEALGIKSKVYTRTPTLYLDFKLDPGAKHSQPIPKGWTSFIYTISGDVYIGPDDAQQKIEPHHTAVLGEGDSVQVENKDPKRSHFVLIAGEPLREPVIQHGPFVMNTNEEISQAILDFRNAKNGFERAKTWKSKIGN
Chain of UniProt P13861 (P13861 whole entry, looked up): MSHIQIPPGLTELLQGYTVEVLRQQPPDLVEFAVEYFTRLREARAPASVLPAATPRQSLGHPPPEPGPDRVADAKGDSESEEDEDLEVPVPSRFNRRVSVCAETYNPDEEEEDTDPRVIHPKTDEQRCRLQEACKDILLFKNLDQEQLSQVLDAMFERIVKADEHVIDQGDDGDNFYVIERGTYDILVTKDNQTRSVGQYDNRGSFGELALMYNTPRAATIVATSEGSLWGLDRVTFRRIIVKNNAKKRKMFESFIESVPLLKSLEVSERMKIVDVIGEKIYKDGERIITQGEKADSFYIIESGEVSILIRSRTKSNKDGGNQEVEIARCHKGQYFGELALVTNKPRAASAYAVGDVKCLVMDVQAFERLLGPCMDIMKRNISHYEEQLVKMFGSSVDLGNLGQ
Chain of UniProt P28065 (P28065 whole entry, looked up): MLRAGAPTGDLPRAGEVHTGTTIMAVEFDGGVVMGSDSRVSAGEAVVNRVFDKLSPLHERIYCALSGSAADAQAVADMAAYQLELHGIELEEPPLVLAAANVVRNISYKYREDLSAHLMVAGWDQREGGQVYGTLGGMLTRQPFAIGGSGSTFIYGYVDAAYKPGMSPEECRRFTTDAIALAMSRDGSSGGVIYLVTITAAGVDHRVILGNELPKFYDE
Chain of UniProt P41219 (P41219 whole entry, looked up): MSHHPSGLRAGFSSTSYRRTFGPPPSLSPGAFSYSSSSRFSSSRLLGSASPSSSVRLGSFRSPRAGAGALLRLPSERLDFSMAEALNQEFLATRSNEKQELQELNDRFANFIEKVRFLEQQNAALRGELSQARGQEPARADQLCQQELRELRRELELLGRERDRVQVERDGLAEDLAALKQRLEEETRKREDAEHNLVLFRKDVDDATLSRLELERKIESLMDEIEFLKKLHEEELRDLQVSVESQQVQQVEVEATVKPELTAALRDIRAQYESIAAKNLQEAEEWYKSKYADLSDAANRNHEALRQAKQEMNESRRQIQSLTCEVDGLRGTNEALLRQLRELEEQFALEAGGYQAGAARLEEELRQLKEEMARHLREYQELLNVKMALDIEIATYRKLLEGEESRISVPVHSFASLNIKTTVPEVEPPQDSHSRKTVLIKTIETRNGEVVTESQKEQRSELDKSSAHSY
Chain of UniProt P48634 (P48634 whole entry, looked up): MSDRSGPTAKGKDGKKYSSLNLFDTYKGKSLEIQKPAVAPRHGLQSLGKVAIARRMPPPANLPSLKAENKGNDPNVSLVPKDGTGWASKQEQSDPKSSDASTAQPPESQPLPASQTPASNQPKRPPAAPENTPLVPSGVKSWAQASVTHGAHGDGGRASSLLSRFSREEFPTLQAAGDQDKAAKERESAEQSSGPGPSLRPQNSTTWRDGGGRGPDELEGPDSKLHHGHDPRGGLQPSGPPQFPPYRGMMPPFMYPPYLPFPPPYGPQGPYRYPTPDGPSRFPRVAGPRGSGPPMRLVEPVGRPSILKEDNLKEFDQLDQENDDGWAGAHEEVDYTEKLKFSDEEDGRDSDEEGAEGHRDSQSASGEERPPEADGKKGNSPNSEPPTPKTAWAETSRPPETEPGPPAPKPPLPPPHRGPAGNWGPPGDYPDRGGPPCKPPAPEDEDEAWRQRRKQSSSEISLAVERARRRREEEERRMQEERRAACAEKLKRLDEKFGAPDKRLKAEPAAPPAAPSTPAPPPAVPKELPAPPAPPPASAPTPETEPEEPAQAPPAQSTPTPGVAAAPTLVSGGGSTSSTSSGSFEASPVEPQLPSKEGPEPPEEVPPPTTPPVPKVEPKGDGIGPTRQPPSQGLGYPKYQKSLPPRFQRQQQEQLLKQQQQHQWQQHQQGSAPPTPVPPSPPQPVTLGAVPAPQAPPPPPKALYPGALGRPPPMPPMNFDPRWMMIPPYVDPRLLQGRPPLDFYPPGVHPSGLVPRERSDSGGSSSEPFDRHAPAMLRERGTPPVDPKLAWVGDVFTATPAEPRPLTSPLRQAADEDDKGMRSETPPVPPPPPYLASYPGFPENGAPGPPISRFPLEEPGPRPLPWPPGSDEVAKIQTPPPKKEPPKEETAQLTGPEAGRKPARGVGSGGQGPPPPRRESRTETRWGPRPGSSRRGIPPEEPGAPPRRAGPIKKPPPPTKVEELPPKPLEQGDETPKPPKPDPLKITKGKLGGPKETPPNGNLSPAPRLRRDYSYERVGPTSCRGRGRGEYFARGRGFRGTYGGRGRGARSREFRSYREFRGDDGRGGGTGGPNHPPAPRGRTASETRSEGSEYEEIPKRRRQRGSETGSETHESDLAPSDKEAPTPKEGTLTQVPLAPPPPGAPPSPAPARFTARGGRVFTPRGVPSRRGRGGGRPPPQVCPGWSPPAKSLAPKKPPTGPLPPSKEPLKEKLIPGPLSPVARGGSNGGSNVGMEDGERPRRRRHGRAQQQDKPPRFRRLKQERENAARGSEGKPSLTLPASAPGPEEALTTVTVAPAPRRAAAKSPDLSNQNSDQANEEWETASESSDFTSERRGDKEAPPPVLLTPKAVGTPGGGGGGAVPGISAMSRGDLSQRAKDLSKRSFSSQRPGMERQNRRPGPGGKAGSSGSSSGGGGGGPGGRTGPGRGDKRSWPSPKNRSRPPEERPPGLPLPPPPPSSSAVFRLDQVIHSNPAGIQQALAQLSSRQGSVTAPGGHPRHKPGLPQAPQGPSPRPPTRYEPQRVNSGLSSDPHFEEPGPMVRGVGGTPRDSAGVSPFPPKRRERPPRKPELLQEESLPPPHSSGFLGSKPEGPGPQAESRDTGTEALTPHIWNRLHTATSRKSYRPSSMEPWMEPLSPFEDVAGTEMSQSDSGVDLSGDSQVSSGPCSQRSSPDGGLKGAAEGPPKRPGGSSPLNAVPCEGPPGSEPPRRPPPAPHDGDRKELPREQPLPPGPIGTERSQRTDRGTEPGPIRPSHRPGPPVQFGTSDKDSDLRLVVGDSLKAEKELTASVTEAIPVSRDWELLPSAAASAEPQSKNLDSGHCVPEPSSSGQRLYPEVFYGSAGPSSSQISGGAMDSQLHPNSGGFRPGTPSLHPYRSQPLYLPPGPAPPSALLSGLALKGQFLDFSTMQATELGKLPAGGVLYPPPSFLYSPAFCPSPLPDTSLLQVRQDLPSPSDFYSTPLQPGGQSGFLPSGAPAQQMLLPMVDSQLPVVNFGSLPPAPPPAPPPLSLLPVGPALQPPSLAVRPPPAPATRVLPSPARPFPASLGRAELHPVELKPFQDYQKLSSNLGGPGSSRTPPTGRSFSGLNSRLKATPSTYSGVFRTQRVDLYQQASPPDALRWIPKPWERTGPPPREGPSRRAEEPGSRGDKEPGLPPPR
Chain of UniProt P35236 (P35236 whole entry, looked up): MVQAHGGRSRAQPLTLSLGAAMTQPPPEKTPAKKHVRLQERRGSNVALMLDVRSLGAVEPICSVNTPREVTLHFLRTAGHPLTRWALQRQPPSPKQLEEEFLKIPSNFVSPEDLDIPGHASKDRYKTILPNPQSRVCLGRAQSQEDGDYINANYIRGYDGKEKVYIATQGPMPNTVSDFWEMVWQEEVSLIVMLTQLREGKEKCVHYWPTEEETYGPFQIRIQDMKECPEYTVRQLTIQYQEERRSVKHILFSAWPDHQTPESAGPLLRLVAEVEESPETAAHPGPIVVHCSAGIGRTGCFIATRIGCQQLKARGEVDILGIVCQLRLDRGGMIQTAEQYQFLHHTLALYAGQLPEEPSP
Chain of UniProt Q9UHV9 (Q9UHV9 whole entry, looked up): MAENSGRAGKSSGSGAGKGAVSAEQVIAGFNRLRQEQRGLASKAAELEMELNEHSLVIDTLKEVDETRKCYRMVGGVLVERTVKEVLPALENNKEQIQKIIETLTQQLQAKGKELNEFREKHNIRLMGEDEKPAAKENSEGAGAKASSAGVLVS
Chain of UniProt Q96S99 (Q96S99 whole entry, looked up): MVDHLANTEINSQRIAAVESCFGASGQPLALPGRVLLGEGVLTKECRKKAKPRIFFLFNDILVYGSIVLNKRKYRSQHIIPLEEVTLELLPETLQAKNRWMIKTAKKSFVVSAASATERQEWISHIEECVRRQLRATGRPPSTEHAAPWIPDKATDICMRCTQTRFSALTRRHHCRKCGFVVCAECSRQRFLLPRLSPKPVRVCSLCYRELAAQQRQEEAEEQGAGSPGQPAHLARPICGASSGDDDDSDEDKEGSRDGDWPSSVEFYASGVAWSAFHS

Compound in the experiment: NC(=O)Nc1cc(-c2cccc(F)c2)sc1C(=O)N[C@H]1CCCNC1
Kind of experiment: log2 fold change, soluble protein after heating vs DMSO (PISA); higher = thermal stabilisation; K562 lysate, 10 uM; active = over 0.2 and 3.5 SD of the protein, either way, in both replicates (recomputed). In outline: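 Values give the log-two fold change in thermal stability against solvent controls, from duplicates. Crude K562 extract at 1 mg/mL protein, made by dounce homogenisation in PBS pH 7.4 with 1 mM MgCl2, was treated with 10 μM compound for 30 min. After 3 min heating across 48°C-58°C, aliquots were pooled, adjusted to 0.5% NP-40 at 4°C and centrifuged at 21,000xg for 90 min. The supernatant was measured by TMTpro 16plex LC-MS/MS with channel sums equalised.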
Take PRRC2A (UniProt P48634): the log2 fold change was 0.059 (inactive).

Take PSMB9 (UniProt P28065): the log2 fold change is 0.027 (inactive).

As to PRKAR2A (UniProt P13861), the log2 fold change was -0.198 (inactive).

With PLEKHF1 (UniProt Q96S99), the log2 fold change is 0.021 (inactive).

For the target QKI (UniProt Q96PU8), the log2 fold change is 0.055 (inactive).

For PGRMC1 (UniProt O00264), the log2 fold change was -0.059 (inactive).

Regarding PYURF (UniProt Q96I23), the log2 fold change was -0.075 (inactive).

For PRKAB2 (UniProt O43741), the log2 fold change was 0.14 (inactive).

With PHKA1 (UniProt P46020), the log2 fold change was 0.272 (active).

Take PUS1 (UniProt Q9Y606): the log2 fold change was 0.043 (inactive).

For POC5 (UniProt Q8NA72), the log2 fold change was -0.005 (inactive).

Regarding PELO (UniProt Q9BRX2), the log2 fold change was 0.037 (inactive).

PPIL2 (UniProt Q13356): the log2 fold change is 0.018 (inactive).

As for PUM1 isoform 3 (UniProt Q14671), the log2 fold change is 0.004 (inactive).

Take PTPN7 isoform 3 (UniProt P35236): the log2 fold change is -0.006 (inactive).

As for PDCD6IP isoform 2 (UniProt Q8WUM4), the log2 fold change is -0.001 (inactive).

Turning to PRPH isoform 2 (UniProt P41219), the log2 fold change is -0.027 (inactive).

On to PIR (UniProt O00625), for which the log2 fold change was 0.02 (inactive).

On to PTGR2 (UniProt Q8N8N7), for which the log2 fold change is -0.011 (inactive).

As to PPP2R5C isoform 5 (UniProt Q13362), the log2 fold change is 0.032 (inactive).

As to PFKFB3 isoform 4 (UniProt Q16875), the log2 fold change was -0.025 (inactive).

Consider PFDN2 (UniProt Q9UHV9), for which the log2 fold change is -0.018 (inactive).
